Experimental data from paper PMC7862700, “An all-to-all approach to the identification of sequence-specific readers for epigenetic DNA modifications on cytosine”.

Key:
Assay in all cases: DAPPL (digital affinity profiling via proximity ligation, sequencing); 10 mM Tris-HCl pH 7.5, 50 mM NaCl, 1 mM DTT, 4% glycerol, room temperature, 30 min; GST-TFs on glutathione beads, 16-mer random dsDNA library, 0.1% formaldehyde crosslink after washing; high values mean tight binding
FLI1 = biological target: T1, FLI1 (Homo sapiens, UniProt Q01543 1-452); details: protein: recombinant; tags: N-terminal GST; dsDNA, one strand shown
T1 sequence: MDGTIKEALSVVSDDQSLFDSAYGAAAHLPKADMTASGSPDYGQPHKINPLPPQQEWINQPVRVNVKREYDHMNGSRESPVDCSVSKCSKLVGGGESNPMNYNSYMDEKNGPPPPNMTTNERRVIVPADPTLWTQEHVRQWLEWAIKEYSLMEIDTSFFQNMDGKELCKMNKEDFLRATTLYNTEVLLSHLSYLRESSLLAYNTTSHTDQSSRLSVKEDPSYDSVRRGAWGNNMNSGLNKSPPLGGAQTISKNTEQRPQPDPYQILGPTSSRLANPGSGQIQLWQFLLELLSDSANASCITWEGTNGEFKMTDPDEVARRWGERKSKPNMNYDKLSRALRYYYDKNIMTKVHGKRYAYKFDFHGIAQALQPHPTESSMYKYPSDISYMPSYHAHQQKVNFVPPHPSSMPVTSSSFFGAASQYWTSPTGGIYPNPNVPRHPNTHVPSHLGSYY
In short: (§1)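 The binding signal reported is, for every hexamer, its read frequency for a factor over its read frequency for the tag-only sample. Reads came from pools of yeast-expressed, GST-fused human transcription factors on glutathione beads, barcoded with DNA and mixed with that sample, which were incubated with 200 nmole of a random double-stranded 16-mer DNA library in Tris/NaCl/DTT/glycerol buffer at room temperature for 30 min. After washing, the pools were crosslinked with 0.1% formaldehyde, proximity-ligated with BsaI/T4 ligase for 1 h at 37 °C, PCR-amplified and sequenced on an Illumina NextSeq500.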

ELK1 = biological target: T2, ELK1 (Homo sapiens, UniProt P19419 1-428); details: protein: recombinant; tags: N-terminal GST; dsDNA, one strand shown
T2 sequence: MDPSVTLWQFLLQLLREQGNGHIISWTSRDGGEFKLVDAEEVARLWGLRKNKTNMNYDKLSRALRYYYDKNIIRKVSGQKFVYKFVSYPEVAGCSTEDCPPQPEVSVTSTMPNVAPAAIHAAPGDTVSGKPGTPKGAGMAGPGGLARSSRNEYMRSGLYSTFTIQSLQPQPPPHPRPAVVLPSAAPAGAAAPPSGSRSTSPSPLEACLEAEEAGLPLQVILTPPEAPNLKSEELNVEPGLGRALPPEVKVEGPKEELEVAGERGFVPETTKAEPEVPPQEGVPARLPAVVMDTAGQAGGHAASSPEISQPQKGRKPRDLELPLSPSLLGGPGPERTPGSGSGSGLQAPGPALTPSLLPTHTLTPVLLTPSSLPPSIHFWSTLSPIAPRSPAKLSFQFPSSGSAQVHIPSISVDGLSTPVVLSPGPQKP
In short: as §1

GABPA = biological target: T3, GABPA (Homo sapiens, UniProt Q06546 1-454); details: protein: recombinant; tags: N-terminal GST; dsDNA, one strand shown
T3 sequence: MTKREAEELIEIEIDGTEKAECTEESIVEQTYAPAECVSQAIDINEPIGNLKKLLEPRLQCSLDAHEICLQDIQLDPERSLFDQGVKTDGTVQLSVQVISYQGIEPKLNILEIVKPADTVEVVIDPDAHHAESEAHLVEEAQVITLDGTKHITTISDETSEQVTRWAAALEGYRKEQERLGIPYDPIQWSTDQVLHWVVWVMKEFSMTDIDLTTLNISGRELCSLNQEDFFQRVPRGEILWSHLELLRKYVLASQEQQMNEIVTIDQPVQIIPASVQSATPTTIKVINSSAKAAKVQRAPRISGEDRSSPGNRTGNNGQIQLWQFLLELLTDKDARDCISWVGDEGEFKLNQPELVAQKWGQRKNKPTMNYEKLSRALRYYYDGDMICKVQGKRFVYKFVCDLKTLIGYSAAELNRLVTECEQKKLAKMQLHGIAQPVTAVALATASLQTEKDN
In short: as §1

ERG = biological target: T4, ERG (Homo sapiens, UniProt P11308 1-479); details: protein: recombinant; tags: N-terminal GST; dsDNA, one strand shown
T4 sequence: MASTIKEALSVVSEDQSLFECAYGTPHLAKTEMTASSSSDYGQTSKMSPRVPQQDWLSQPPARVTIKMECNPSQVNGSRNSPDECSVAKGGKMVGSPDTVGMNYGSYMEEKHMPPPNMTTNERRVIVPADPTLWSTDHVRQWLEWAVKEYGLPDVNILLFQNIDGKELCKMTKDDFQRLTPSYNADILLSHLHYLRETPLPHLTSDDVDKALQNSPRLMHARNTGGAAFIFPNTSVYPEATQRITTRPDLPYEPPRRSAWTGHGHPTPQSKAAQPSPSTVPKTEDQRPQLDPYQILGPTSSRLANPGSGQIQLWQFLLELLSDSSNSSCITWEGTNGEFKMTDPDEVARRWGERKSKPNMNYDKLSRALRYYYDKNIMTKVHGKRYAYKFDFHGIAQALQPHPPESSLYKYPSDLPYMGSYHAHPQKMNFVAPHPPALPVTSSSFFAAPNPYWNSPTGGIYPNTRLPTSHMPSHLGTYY
In short: as §1

ELF1 = ELF1 (Homo sapiens, UniProt P32519 1-619); details: protein: recombinant; tags: N-terminal GST; dsDNA, one strand shown
Sequence of ELF1 (P32519 whole entry): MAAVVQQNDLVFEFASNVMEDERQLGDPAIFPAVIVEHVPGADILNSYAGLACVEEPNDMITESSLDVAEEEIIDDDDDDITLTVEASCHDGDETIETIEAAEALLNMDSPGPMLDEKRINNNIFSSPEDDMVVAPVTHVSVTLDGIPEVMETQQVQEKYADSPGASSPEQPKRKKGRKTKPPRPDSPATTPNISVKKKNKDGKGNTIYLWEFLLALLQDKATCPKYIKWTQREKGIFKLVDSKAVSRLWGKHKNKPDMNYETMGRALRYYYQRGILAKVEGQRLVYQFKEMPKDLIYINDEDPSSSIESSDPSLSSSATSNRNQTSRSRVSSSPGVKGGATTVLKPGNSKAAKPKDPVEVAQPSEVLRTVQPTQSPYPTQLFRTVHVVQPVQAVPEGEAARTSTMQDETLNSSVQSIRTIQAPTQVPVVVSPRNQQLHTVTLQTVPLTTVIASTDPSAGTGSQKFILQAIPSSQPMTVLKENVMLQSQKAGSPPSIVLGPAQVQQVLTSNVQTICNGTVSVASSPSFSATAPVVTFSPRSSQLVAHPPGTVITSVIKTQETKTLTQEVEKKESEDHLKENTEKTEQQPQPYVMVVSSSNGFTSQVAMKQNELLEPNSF
In short: as §1

EHF = biological target: T5, EHF (Homo sapiens, UniProt Q9NZC4 1-300); details: protein: recombinant; tags: N-terminal GST; dsDNA, one strand shown
T5 sequence: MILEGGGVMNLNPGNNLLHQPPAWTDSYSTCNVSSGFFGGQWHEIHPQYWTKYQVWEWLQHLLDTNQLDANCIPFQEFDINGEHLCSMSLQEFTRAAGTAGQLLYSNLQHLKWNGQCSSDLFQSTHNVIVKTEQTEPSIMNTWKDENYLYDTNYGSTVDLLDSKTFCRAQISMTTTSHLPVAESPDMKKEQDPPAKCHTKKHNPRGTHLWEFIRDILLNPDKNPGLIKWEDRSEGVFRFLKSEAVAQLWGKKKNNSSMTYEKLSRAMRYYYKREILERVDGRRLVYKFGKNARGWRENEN
In short: as §1

SPI1 = SPI1 (Homo sapiens, UniProt P17947 1-270); details: protein: recombinant; tags: N-terminal GST; dsDNA, one strand shown
In short: as §1

SPIB = SPIB (Homo sapiens, UniProt Q01892 1-262); details: protein: recombinant; tags: N-terminal GST; dsDNA, one strand shown
Sequence of SPIB (Q01892 whole entry): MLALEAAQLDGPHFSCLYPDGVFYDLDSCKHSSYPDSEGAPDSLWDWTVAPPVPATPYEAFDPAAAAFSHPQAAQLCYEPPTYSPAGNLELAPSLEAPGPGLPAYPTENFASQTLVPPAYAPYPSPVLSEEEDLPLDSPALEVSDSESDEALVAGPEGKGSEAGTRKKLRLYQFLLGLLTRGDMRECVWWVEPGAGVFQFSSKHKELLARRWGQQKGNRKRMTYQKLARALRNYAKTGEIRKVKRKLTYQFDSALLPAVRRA
In short: as §1

ELK3 = biological target: T6, ELK3 (Homo sapiens, UniProt P41970 1-407); details: protein: recombinant; tags: N-terminal GST; dsDNA, one strand shown
T6 sequence: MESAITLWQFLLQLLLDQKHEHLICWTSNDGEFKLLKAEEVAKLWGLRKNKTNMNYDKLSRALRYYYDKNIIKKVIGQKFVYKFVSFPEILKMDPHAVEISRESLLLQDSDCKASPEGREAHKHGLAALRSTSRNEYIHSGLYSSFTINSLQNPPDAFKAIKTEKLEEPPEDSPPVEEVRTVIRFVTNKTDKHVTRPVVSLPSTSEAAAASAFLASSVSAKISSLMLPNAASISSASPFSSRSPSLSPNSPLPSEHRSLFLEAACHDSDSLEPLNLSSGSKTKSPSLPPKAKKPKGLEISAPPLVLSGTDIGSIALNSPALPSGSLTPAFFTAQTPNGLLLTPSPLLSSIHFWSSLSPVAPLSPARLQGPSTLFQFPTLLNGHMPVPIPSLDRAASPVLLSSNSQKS
In short: as §1

FEV = biological target: T7, FEV (Homo sapiens, UniProt Q99581 1-238); details: protein: recombinant; tags: N-terminal GST; dsDNA, one strand shown
T7 sequence: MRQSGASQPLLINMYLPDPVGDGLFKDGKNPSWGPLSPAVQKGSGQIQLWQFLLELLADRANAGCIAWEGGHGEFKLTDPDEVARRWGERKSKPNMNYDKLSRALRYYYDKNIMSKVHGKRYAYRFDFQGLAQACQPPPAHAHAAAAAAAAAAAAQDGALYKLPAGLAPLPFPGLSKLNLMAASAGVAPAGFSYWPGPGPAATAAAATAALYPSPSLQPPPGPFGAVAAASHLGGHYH
In short: as §1

ETV5 = ETV5 (Homo sapiens, UniProt P41161 1-510); details: protein: recombinant; tags: N-terminal GST; dsDNA, one strand shown
Sequence of ETV5 (P41161 whole entry): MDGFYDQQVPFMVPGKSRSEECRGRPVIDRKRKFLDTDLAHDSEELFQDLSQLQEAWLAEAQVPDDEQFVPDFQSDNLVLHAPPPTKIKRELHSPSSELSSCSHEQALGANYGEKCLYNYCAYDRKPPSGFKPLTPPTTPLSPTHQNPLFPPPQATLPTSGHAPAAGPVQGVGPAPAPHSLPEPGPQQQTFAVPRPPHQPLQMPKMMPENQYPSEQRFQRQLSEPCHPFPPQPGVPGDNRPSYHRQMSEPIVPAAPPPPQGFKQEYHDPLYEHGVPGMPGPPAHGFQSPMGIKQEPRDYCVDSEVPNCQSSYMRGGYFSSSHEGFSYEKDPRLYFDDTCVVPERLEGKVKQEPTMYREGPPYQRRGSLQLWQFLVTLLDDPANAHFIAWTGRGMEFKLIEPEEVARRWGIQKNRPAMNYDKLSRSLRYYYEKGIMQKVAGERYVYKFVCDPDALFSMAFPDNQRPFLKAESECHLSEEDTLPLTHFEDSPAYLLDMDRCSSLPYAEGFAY
In short: as §1

HSF1 = HSF1 (Homo sapiens, UniProt Q00613 1-529); details: protein: recombinant; tags: N-terminal GST; chain copies: 3; dsDNA, one strand shown
Sequence of HSF1 (Q00613 whole entry): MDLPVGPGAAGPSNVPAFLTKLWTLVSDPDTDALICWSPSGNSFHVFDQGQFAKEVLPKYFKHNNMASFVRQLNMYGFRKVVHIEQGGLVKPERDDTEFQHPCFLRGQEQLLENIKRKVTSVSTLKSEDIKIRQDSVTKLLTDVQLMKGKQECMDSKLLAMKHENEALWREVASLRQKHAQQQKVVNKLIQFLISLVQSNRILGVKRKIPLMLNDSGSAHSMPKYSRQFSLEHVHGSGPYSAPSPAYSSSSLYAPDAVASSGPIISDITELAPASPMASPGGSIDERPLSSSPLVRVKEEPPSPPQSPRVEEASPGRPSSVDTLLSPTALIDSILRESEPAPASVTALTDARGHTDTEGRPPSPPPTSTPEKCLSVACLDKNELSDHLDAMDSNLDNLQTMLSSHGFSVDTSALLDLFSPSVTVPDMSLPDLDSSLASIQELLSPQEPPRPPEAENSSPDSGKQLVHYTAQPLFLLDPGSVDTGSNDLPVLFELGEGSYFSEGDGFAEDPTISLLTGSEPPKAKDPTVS
In short: as §1

ELF4 = ELF4 (Homo sapiens, UniProt Q99607 1-663); details: protein: recombinant; tags: N-terminal GST; dsDNA, one strand shown
Sequence of ELF4 (Q99607 whole entry): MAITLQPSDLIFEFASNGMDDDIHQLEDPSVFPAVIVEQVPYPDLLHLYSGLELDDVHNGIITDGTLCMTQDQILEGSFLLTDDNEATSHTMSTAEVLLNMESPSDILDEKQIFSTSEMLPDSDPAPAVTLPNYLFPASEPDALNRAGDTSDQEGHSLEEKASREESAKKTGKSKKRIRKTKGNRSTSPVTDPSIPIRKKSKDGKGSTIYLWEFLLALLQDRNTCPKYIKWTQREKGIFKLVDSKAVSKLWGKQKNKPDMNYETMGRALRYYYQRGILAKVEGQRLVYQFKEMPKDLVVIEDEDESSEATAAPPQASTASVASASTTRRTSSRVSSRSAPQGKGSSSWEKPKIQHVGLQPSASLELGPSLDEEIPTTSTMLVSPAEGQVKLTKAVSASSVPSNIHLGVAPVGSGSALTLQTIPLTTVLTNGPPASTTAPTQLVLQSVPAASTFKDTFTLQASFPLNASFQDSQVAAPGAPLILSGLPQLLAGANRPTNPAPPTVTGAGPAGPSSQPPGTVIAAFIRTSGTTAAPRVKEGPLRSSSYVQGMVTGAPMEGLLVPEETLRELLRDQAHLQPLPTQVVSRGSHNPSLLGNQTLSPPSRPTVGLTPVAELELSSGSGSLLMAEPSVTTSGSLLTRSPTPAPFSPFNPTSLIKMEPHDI
In short: as §1

ELK4 = biological target: T8, ELK4 (Homo sapiens, UniProt P28324-2 1-405); details: protein: recombinant; tags: N-terminal GST; dsDNA, one strand shown
T8 sequence: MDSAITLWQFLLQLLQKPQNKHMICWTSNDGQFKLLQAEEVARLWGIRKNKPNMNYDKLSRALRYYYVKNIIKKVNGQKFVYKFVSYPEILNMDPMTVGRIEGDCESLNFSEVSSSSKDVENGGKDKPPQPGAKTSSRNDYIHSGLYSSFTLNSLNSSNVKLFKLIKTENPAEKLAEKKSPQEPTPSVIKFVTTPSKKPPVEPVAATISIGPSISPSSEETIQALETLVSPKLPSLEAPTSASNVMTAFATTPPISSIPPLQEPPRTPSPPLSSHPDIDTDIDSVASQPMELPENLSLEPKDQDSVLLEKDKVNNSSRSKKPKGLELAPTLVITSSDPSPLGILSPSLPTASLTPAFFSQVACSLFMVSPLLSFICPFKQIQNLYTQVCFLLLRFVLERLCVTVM
In short: as §1

ETV2 = biological target: T9, ETV2 (Homo sapiens, UniProt O00321 1-342); details: protein: recombinant; tags: N-terminal GST; dsDNA, one strand shown
T9 sequence: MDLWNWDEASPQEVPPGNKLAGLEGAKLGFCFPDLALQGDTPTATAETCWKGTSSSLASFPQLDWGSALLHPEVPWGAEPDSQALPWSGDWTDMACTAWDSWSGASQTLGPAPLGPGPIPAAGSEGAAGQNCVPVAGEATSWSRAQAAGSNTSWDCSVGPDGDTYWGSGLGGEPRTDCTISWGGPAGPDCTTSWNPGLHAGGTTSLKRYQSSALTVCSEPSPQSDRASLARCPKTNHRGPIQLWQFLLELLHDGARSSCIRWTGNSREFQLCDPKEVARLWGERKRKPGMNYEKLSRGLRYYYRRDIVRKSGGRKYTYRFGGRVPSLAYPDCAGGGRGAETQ
In short: as §1

CRX = CRX (Homo sapiens, UniProt O43186 1-299); details: protein: recombinant; tags: N-terminal GST; dsDNA, one strand shown
Sequence of CRX (O43186 whole entry): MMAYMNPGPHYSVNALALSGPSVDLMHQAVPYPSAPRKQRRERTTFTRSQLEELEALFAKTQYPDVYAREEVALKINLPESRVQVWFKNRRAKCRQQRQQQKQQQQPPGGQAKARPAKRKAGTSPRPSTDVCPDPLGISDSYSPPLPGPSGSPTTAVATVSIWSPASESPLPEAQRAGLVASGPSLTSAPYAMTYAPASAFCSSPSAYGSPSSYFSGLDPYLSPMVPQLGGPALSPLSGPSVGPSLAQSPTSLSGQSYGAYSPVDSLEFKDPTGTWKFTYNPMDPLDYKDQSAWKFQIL
In short: as §1

ETV1 = ETV1 (Homo sapiens, UniProt P50549 1-477); details: protein: recombinant; tags: N-terminal GST; dsDNA, one strand shown
Sequence of ETV1 (P50549 whole entry): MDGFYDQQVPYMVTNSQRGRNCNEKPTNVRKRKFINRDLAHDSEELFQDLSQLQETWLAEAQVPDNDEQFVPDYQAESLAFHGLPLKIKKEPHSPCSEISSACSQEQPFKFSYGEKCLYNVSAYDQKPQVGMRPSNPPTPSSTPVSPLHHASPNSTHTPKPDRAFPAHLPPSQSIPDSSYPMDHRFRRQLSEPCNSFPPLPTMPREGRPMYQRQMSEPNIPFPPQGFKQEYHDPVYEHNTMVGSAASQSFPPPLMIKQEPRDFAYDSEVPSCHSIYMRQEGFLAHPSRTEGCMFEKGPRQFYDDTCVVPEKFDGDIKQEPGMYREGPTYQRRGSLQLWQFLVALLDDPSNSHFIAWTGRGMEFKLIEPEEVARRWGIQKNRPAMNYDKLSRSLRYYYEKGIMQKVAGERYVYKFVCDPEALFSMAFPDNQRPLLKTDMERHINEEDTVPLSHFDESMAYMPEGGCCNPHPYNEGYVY
In short: as §1

ATTGTC
binding signal (FLI1): 1.17 fold enrichment (6-mer frequency, TF over GST control)
binding signal (ELK1): 1.07 fold enrichment (6-mer frequency, TF over GST control)
binding signal (GABPA): 1.16 fold enrichment (6-mer frequency, TF over GST control)
binding signal (ERG): 1.13 fold enrichment (6-mer frequency, TF over GST control)
binding signal (ELF1): 1.13 fold enrichment (6-mer frequency, TF over GST control)
binding signal (EHF): 1.08 fold enrichment (6-mer frequency, TF over GST control)
binding signal (SPI1): 1.05 fold enrichment (6-mer frequency, TF over GST control)
binding signal (SPIB): 1.14 fold enrichment (6-mer frequency, TF over GST control)
binding signal (ELK3): 1.35 fold enrichment (6-mer frequency, TF over GST control)
binding signal (FEV): 1.11 fold enrichment (6-mer frequency, TF over GST control)
binding signal (ETV5): 1.14 fold enrichment (6-mer frequency, TF over GST control)
binding signal (HSF1): 1.04 fold enrichment (6-mer frequency, TF over GST control)
binding signal (ELF4): 1.08 fold enrichment (6-mer frequency, TF over GST control)
binding signal (ELK4): 1.17 fold enrichment (6-mer frequency, TF over GST control)
binding signal (ETV2): 1.14 fold enrichment (6-mer frequency, TF over GST control)
binding signal (CRX): 1.06 fold enrichment (6-mer frequency, TF over GST control)
binding signal (ETV1): 1.21 fold enrichment (6-mer frequency, TF over GST control)
